# Out of some 5,500 compounds screened, about 2,000 (36%) were called active. Inconclusive results (about 18%) are left out. The list shows a part of the results. Values without a mark were called inactive. Rule as the data show it: active = normalized growth mostly below about 0.91 (no sharp cut-off); inconclusive = no clear call, values can overlap the other calls; inactive = mostly above about 0.92.
# Assay: chemical genetic growth profiling, strain panel (AID 1159580);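 also: tested at 20 µM; growth read once vehicle control cultures reached saturation at 30 °C; 1 = growth at the plate median or of vehicle wells; lower values mean less growth of the strain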
# Conditions: S. cerevisiae deletion strains, growth OD
smiles,measurement,setting,value
CN1C2CCC1CC(OC(c1ccccc1)c1ccc(Cl)cc1)C2 (stereo not given),normalized growth,"locus YAL040C, strain CLN3, hits give low values",1.01
same,normalized growth,"locus YCL061C, strain MRC1 (second series), hits give low values",1
same,normalized growth,"locus YDR150W, strain NUM1, hits give low values",0.997
same,normalized growth,"locus YDR363W, strain ESC2, hits give low values",0.958
same,normalized growth,"locus YER002W, strain NOP16, hits give low values",1.04
same,normalized growth,"locus YGR078C, strain PAC10, hits give low values",1.02
same,normalized growth,"locus YGR229C, strain SMI1, hits give low values",0.844 (active)
same,normalized growth,"locus YMR263W, strain SAP30, hits give low values",0.997
same,normalized growth,"locus YMR307W, strain GAS1, hits give low values",0.994
same,normalized growth,"locus YNL153C, strain GIM3, hits give low values",0.987
same,normalized growth,"locus YNL175C, strain NOP13, hits give low values",1.04
same,normalized growth,"locus YNL197C, strain WHI3, hits give low values",1.03
same,normalized growth,"locus YNL224C, strain SQS1, hits give low values",1.05
same,normalized growth,"locus YOR083W, strain WHI5 (second series), hits give low values",1.01
same,normalized growth,"locus YPL241C, strain CIN2, hits give low values",0.993
